# CCHF vOTU inh – CCHFV vOTU protease inhibition | Pep-AMC fluorescence | inhibition, % at 11.5 µM | actives 0.55% (n = 370,000) | AID 651958; in the data active = inhibition above about 30%; also: 0% = vehicle wells with enzyme and 100% = no enzyme wells
# MazF activator – MazEF (E. coli) toxin RNase activation; FAM/BHQ RNA-DNA oligo cleavage fluorescence, 5 h; activation, % at 20 µM; actives 0.32% (n = 350,000); AID 504720; in the data active = activation above about 50%
# Target sequence (P0AE70 whole entry, looked up): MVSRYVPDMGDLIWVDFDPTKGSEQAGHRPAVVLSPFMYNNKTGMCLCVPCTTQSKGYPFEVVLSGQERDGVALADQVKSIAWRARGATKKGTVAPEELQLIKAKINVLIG
# Mtb FBA inh – Mtb fructose-bisphosphate aldolase inhibition. AID 588726. actives 2.3% (n = 360,000). P9WQA3. purified M. tuberculosis FBA, fluorescence read-out. inhibition, % at 1 µM;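 also: 0% = vehicle and 100% = reference inhibitor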
# Target sequence (P9WQA3 whole entry, looked up): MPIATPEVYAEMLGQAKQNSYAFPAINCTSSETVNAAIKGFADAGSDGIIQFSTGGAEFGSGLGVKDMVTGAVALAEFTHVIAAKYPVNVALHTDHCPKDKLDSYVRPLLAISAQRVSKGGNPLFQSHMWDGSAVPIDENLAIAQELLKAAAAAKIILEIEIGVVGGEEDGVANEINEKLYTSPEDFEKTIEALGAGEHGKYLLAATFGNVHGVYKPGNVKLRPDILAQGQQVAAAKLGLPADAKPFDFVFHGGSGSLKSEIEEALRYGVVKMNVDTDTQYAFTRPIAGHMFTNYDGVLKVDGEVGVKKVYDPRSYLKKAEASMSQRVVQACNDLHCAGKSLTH
# GDH-TPI counter-1 – counter-screen for M. tuberculosis FBA inhibitors: GDH-TPI coupled enzymes; inhibition, % at 4.8 µM; GDH-TPI coupled enzyme counterscreen, NADH absorbance; actives 1.2% (n = 360,000); in the data active = inhibition above about 30%;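 also: 0% = DMSO wells and 100% = wells lacking the enzyme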
# Mtb betalactam – beta-lactam sensitization of Mtb H37Rv. M. tuberculosis H37Rv growth with meropenem, percent inhibition. actives 0.27% (n = 330,000). inhibition, % at 25 µM. AID 434955; call rule not given here;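 also: growth measured after seven days incubation then overnight dye step; 0% = bacteria only wells and 100% = bacteria with antibiotic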
# Mtb FBA confirm – confirmation of M. tuberculosis fructose-bisphosphate aldolase inhibitors | shares compounds with Mtb FBA inh | purified M. tuberculosis FBA, fluorescence read-out | inhibition, % at 1 µM | actives 78% (n = 5,600);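 also: 0% = vehicle wells and 100% = reference inhibitor wells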
# GDH-TPI counter-2 – inhibits GDH-TPI coupling enzymes, flagging Mtb FBA hits; shares compounds with Mtb FBA inh; GDH-TPI coupled enzyme counterscreen, fluorescence; actives 81% (n = 5,600); AID 652141; inhibition, % at 1 µM; in the data active = inhibition above about 10%
# GDH-TPI dose – counter-screen for M. tuberculosis FBA inhibitors: GDH-TPI dose response. actives 79% (n = 170). GDH-TPI coupled enzyme assay, fluorescence, artifact counterscreen. IC50, µM. shares compounds with Mtb FBA inh; call rule not given here
# * = called active by the depositor; ? = inconclusive; . = not tested or not shown; + = active, no number. In the library only some 4% were active in any assay of this set; here they are far more common. Rule as the data show it, unless noted: active = inhibition above about 27%; inactive = the rest.
SMILES,CCHF vOTU inh,MazF activator,Mtb FBA inh,GDH-TPI counter-1,Mtb betalactam,Mtb FBA confirm,GDH-TPI counter-2,others
CC(C)c1ccc(NC(=S)N2CCN(C)CC2)cc1,-3,-6,32*,8,3,0,-4,
CCN1C[C@]2(COC(=O)c3ccccc3N)CC[C@H](OC)C34[C@@H]5C[C@H]6[C@H](OC)[C@@H]5[C@](O)(C[C@@H]6OC)[C@@](O)([C@H]13)[C@@H](OC)[C@@H]42,-48,2,43*,2,?,59*,39*,
N#Cc1c(-c2ccco2)cc(C2CC2)nc1N,-65,3,49*,25,-6,13,-1,GDH-TPI dose=2.6*
COCCCNC(=O)C[C@H]1C[C@H](C(=O)N(C(C)C)C(C)C)[C@@]2(C)c3[nH]c4cc(-c5ccco5)ccc4c3CCN2C1=O,-24,-4,31*,11,.,128*,104*,
O=C1/C(=C/c2ccccc2)N=C(N2CCOCC2)N1c1cccc(Cl)c1,-8,2,11,32*,5,.,.,
N#Cc1cccc(NC(=O)OCCN2C(=O)CCC23CCC(c2ccc(Cl)cc2)CC3)c1 (stereo not given),0,.,.,.,.,.,.,
O=C(Cn1c2ccccc2c(=O)c2ccccc21)Nc1cccc(F)c1,-22,-1,90*,6,-1,100*,71*,
COc1ccc(NC(=O)Cn2ncn3nc(-c4ccc(OC)cc4)cc3c2=O)cc1,8,-25,6,-3,5,.,.,
CCCCN(CC)CCCNC(=O)c1cc2c(=O)[nH]c3ccccc3c2s1,-56,12,72*,26,-4,170*,153*,
COc1ccc(C(=O)N/N=C/c2ccc3cccc(OCc4ccccc4)c3n2)cc1,-22,-27,63*,23,-4,26,15*,
CCCCn1nc2cc(C(=O)N[C@H](C)C3CCCCC3)ccc2c1OCC,-16,3,53*,-4,0,45*,39*,
COc1ccc(C(C(=O)N(C)C2CCCC2)N(Cc2ccc(F)cc2)C(=O)c2cc(C)[nH]n2)cc1OC (stereo not given),-4,.,.,.,.,.,.,
Oc1cccc(Nc2c3ccccc3nc3ccccc23)c1,-108,27,65*,3,5,21,18*,
Cc1nn(-c2ccccc2)c(N2CCCC2)c1/C=N/NC(=O)c1cccc(S(=O)(=O)Nc2ccc(Cl)cc2)c1,-19,-3,0,21,64,.,.,
COc1ccc(-c2nc(S(=O)(=O)c3ccccc3)c(NCCCN3CCOCC3)o2)cc1,8,5,1,3,5,.,.,
O=C(COc1ccccc1)Nc1cccc(-c2nc3cc4ccccc4cc3[nH]2)c1,-19,9,72*,29,71,101*,79*,
COC(=O)[C@]12C[C@H](CC(=O)NCCCCc3ccccc3)C(=O)N(Cc3ccc4c(c3)OCO4)C1=C[C@H](C(C)C)O[C@@H]2C1CC1,15,.,.,.,.,.,.,
O=C(CSc1nc2sc3c(c2c(=O)n1-c1ccc(Cl)cc1)CCCC3)c1ccccc1Cl,-1,.,.,.,.,.,.,
COC(=O)c1ccc(-c2nc(O)c(C)s2)cc1,5,-3,-1,3,4,.,.,
Cc1ccc2nc(NCCCO)nc(-c3ccccc3)c2c1,-32,-1,31*,5,11,+,+,
C[C@@H]1Cc2cc(O)cc(O)c2C(=O)O1,-1,.,.,.,.,.,.,
Cc1ccc(C(c2nc3ccccc3[nH]2)n2c(-c3ccccc3)nc3ccccc32)cc1 (stereo not given),-8,.,28*,.,.,8,-1,
CC(C)C[C@H]1COc2ccc(Cl)cc2S(=O)(=O)N1Cc1cn(Cc2ccc(C(F)(F)F)cc2)nn1,1,.,.,.,.,.,.,
NS(=O)(=O)c1ccccc1NC(=S)Nc1ccccc1S(N)(=O)=O,8,6,62*,-12,4,+,167*,
CCC(C)NC(=S)Nc1ccc2nc(N3CCOCC3)cc(C)c2c1 (stereo not given),-36,9,29*,6,2,1,-2,
SMILES,CCHF vOTU inh,MazF activator,Mtb FBA inh,GDH-TPI counter-1,Mtb betalactam,Mtb FBA confirm,GDH-TPI counter-2,others
COC(=O)[C@]12CCCCC=C1N(Cc1ccc(OC)cc1)C(=O)[C@@H]2CC(=O)NCC12CC3CC(CC(C3)C1)C2,9,.,.,.,.,.,.,
CC[C@@H](CCC(=O)N(c1ccccc1)c1ccccc1)c1ccc(C)cc1,8,.,.,.,.,.,.,
O=C(Nc1sc2c(c1C(=O)O)CCCC2)c1ccc(F)cc1,6,2,-4,6,16,.,.,
CCOc1ccc(-n2c(SC/C=C/c3ccccc3)nnc2-c2cccs2)cc1,6,.,.,.,.,.,.,
Cc1cc(N2CCOCC2)nc2ccc(NC(=O)CCC(=O)N3CCCCC3)cc12,-77,1,37*,-1,54,44*,33*,
O=C(OCC(=O)N(Cc1ccccc1)Cc1ccccc1)c1ccccc1NCCO,-74,3,95*,9,12,4,-2,
COC(=O)[C@]12C[C@H](CC(=O)NCc3ccc(OC)c(OC)c3)C(=O)N(Cc3cccc4ccccc34)C1=C[C@H](C(C)(C)C)O[C@@H]2C,11,.,.,.,.,.,.,
COc1ccc(OC)c(/C=C/C(=O)N(C)CC(=O)Nc2cc(C)ccc2C)c1,-62,2,29*,7,-1,34*,29*,
CC(C)CC(=O)Nc1cccc(-c2nc3ncccc3o2)c1,-17,-6,32*,-4,-10,0,-3,
CCOC(=O)C1CCN(C(=O)c2cc3c(=O)n4cccc(C)c4nc3s2)CC1,-18,4,100*,12,1,+,166*,
CC(=O)N1CCN(Cc2cc(=O)oc3cc(C)cc(C)c23)CC1,7,.,1,.,.,.,.,
Cc1cc(NC(=O)NCc2ccccc2)c(=O)n(Cc2ccc(F)cc2)c1,5,1,28*,15,2,98*,83*,
CCOC(=O)CC(=O)CSc1nc2c(sc(=S)n2-c2ccccc2)c(=O)[nH]1,7,-1,-2,30,-10,.,.,
COc1ccc(-c2ccc(CCC(=O)O)n2C(C)C)cc1,-97,1,32*,13,8,163*,114*,
Cc1cc(C)c2cc(C#N)c(NCCNC(=O)c3cccnc3)nc2c1,-34,.,.,.,.,.,.,
CS(=O)(=O)N1CCC[C@]2(CC[C@H](CCC#N)O2)C1,4,.,.,.,.,.,.,
CN(CCOc1ccc(Cl)cc1)C(=O)c1ccc(S(=O)(=O)N2CCOCC2)cc1,-10,4,5,6,-6,.,.,
CCN1CCN(Cc2ccc(NC(=O)c3cccc(-c4ccc5nc(NC(=O)C6CC6)sc5n4)c3)cc2C(F)(F)F)CC1,12,.,.,.,.,.,.,
O=c1c(-c2ccc(Br)cc2)coc2c(CN3CCCCC3)c(O)ccc12,-43,3,31*,2,.,7,-3,
O=C(O)Cn1c(-c2ccccn2)nc2ccccc21,-8,-4,56*,11,-6,-4,-8,
Cn1ccc2c(-c3ccc4[nH]ccc4c3)cc3c(c21)C1CCC3O1 (stereo not given),-9,.,47*,.,.,57*,39*,
CCN1CCN(c2cc(-c3ccccc3)nc3cc(-c4cccc(F)c4)nn23)CC1,-20,7,42*,21,100,76*,53*,
O=C(Nc1nnc(/C=C/c2ccccc2)s1)c1ccco1,12,0,34*,74*,-8,-1,0,
